# From PubChem BioAssay AID2685 (National Center for Advancing Translational Sciences (NCATS), 2010)
# In all, about 320,000 compounds went through this assay and about 2,100 (0.66%) were called active. About 53% were inconclusive and are not listed. The call rests on the fitted dose curve; in most records, active means well fitted inhibition curve with a large enough effect in the signal ratio, with a control signal flat (not every such curve was filed as active); inconclusive means small, poorly fitted or top-dose-only effect, or effect the other way, or a change in a side signal; inactive means flat fitted curve, though single readings scatter; the % refers to the signal ratio. The list comes from a sample in which actives are over-represented; it also holds similar structures and randomly drawn compounds.
# Experiment: qHTS Assay for Lipid Storage Modulators in Drosophila S3 Cells;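 on cell number change: cells counted by Cell Tracker Red CMTPX staining in the red channel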; on lipid storage change, negative = inhibition: on the % scale 0 is the no-effect control and ±100 the full control effect
# Conditions: BODIPY lipid droplet fluorescence, 18-24 h, cells fed with added oleic acid; cell number change: measured here: cell count max response; series mostly up to 46.1 µM; lipid storage change, negative = inhibition: at the top concentration
# Description: NIH Molecular Libraries Probe Production Centers Network [MLPCN] NIH Chemical Genomics Center [NCGC] MLPCN Grant: 1 R03 MH085686-01 Assay Submitter (PI): Beller, Mathias; Max-Planck-Institut fur Biophysikalische Chemie NCGC Assay Overview: Storing lipids as a reservoir for energy or the anabolism of elementary metabolites is a common feature of probably all cells and is conserved from bacteria to humans. The universal cellular lipid storage organelle is the so-called lipid storage droplet (LD). Although ubiquitous, LDs share a simple structure composed of a hydrophobic core that harbors the storage lipids, which is shielded by a droplet-specific phospholipid monolayer to which proteins are attached. The current model of LD biogenesis involves an incorporation of the lipid core into the membrane leaflets of the endoplasmic reticulum (ER) followed by a subsequent budding-like maturation of a LD, which ultimately pinches off. Once released, LD volume can increase by localized lipogenesis or fusion of existing droplet. Storage lipids are re-mobilized enzymatically by lipase activity. Lipase regulation in the adipocyte is heavily studied and involves multiple components including catecholamine signaling, the LD-associated proteins Perilipin and comparative gene identification (CGI-58) and at least two lipases named hormone sensitive lipase (HSL) and adipocyte triglyceride lipase (ATGL). LD regulation outside of the adipocyte is poorly understood and only few components are known. However, there is an urgent need to learn more about ectopic fat depots as mislocalized storage of lipids, for example in the liver or muscle, is an eminent health problem associated with insulin resistance or the metabolic syndrome. We developed a laser-scanning cytometer assay to enable 1,536-well screening and combined the results of the small molecules screen with an RNAi database based on lipid storage.
# Triacsin C (Sigma-Aldrich T-4540), an inhibitor of long-chain fatty acyl CoA synthetase that blocks synthesis of triglycerides, was used as a positive control for lipid under-storage. A total of 23 nL of compound solution of different concentrations were transferred to the assay plates using a Kalypsys pin tool equipped with a 1,536-pin array containing 10-nL slotted pins (FP1S10, 0.457-mm diameter, 50.8 mm long; V&P Scientific). One microliter of oleic acid (400 uM) was added, and the plate was lidded with stainless steel rubber gasket lined lids containing pinholes. […] Fluorescence was detected by excitation of the fluorophores with a 488-nm laser on an Acumen Explorer (TTP Lab Tech). The total intensity in channel 2 (500-530 nm) reflected lipid droplet accumulation. Cells were detected using channel 3 (575-640 nm) with 5-um width and 100-um depth filters. The ratio of the number of objects in PMT channel 2 over the number of objects in PMT channel 3 was also calculated. Percent activity was computed relative to an internal control (100% inhibited lipid droplet deposition due to the presence of 20 uM Triacsin C), which was added to 32 wells/plate.
# Potency means the concentration at half of the fitted maximal effect.
Compound,"lipid storage change, negative = inhibition",cell number change [%],Potency,outcome
Cc1ccc(NC(=O)c2c(C)nn(-c3ccccc3)c2Cl)c(C)c1,1.17% (inactive),-13.2,–,–
Cn1cc(C=O)c2cc(F)ccc21,0.791% (inactive),–,–,–
O=S(=O)(Nn1cnnc1)c1ccc2ccccc2c1,-1.16% (inactive),-5.21,–,–
CCCCn1c(=O)[nH]c(=O)c2c1nc(-c1ccc(OCC)cc1)n2CC,13.4% (inactive),-8.47,–,–
CC(C)c1nnc(SCC(=O)N2CCOCC2)n1C,-0.0362% (inactive),3.98,–,–
NC(=O)c1c(NC(=O)c2ccccc2F)sc2c1CCCC2,–,-10.7,1.64 µM (active),–
CCCNC(=O)Cn1cnc2sc(C(=O)N3CCN(Cc4ccc5c(c4)OCO5)CC3)c(C)c2c1=O,5.05% (inactive),8.92,–,–
COc1ccc(CCNC(=O)C2CCN(c3nccc(C)n3)CC2)cc1,13.8% (inactive),5.66,–,–
O=C(/C=C/c1ccccc1)NC(NC(=S)Nc1cccc(O)c1)C(Cl)(Cl)Cl (stereo not given),13.1% (inactive),11.8,–,–
CC(=O)Nc1ccc(Nc2nc(-c3sc(NC(C)=O)nc3C)cs2)cc1,–,-25.9,20.6 µM (active),–
COc1cc(C(=O)N2CCN(C3CCCCC3)CC2)cc(OC)c1OC,-6.47% (inactive),26.9,–,–
CCOC(=O)N1CCC(NC(=O)c2ccc(CS(=O)(=O)c3ccccc3C)o2)CC1,-11.9% (inactive),-13.7,–,–
CC(=O)CCc1oc2ccc(C)cc2c1-c1ccccc1,20.7% (inactive),1.81,–,–
COc1ccc(CCNc2ncnc3sc(C)cc23)cc1OC,–,-27,4.11 µM (active),–
CCOC(=O)c1c(NC(=O)CN2C(=O)NC3(CCCCC3C)C2=O)sc(C)c1C (stereo not given),1.6% (inactive),-4.46,–,–
CCNc1nc(N)nc(-c2cc(Cl)ccc2OC)n1,–,-11.6,3.66 µM (active),–
Cc1ccc(NC(=O)COC(=O)CSC(=S)N2CCOCC2)cc1C,5.57% (inactive),1.5,–,–
CCOc1ccc(/C=N/n2nnnc2N)cc1O,-6.33% (inactive),23.4,–,–
COc1ccccc1/C=c1\sc2nc(-c3ccccc3OC)nn2c1=O,–,-6.9,–,inactive
COc1ccccc1CCC(=O)N1CCC(n2nccc2NC(=O)CC(C)C)CC1,-24.1% (inactive),-2.79,–,–
COc1ccc2c(CCNC(N)=S)c[nH]c2c1,2.34% (inactive),9.98,–,–
S=C1NCN(C2CCCCC2)CN1Cc1ccccc1,–,2.76,–,inactive

Compound,"lipid storage change, negative = inhibition",cell number change [%],Potency,outcome
Cc1cc(NC(=O)CSc2nnc(-c3ccco3)n2C)no1,5.6% (inactive),17.5,–,–
CCCN(CC1CC1)C(=O)COC(=O)c1oc2ccc(OCC)cc2c1C,–,2.78,4.61 µM (active),–
COc1cc(/C=N/NC(=O)c2ccc3nc[nH]c3c2)ccc1O,4.27% (inactive),8.7,–,–
O=C(Nc1cccc(C(=O)Nc2cccc(Br)c2)c1)c1ccccc1,–,0.351,5.8 µM (active),–
COc1ccc(C2NN=C(c3ccc(C)cc3)S2)cc1 (stereo not given),–,14.2,–,inactive
Oc1cccc(CCC2CCCCN2Cc2cn[nH]c2-c2ccc3c(c2)OCO3)c1 (stereo not given),16.7% (inactive),7.37,–,–
C=CCn1c(=O)c(C(=O)Nc2ccccc2O)c(O)c2ccccc21,6.29% (inactive),3.13,–,–
COc1ccc(CCNC(=O)CN2C(=O)c3ccccc3S2(=O)=O)cc1,0.948% (inactive),8.78,–,–
COc1ccc(C2=NC(C)(C)Cc3cc(OC)c(OC)cc32)cc1,14.1% (inactive),-1.73,–,–
Cc1ccc(S(=O)(=O)NCCCC(=O)N2CCC(C)CC2)cc1,–,-15.3,16.4 µM (active),–
CC(=O)NCCC(=O)Nc1ncc(S(=O)(=O)c2ccc([N+](=O)[O-])cc2)s1,17.1% (inactive),18.8,–,–
COC(=O)c1cccc(NC(=O)C(C)(C)C)c1,-0.0627% (inactive),-0.276,–,–
CN1CCN(C(=O)c2ccc(COc3cc(Cl)ccc3Cl)o2)CC1,–,0.87,–,inactive
CCS(=O)(=O)N1CCC(C(=O)NCc2ccc(OC)cc2OC)CC1,-1.87% (inactive),16,–,–
COc1ccc(OCC(=O)Nc2ccc(S(=O)(=O)N3CCN(C)CC3)cc2)cc1,-10.7% (inactive),-8.24,–,–
Cc1ccc(C(CNS(=O)(=O)c2ccccc2)N2CCN(C)CC2)cc1 (stereo not given),–,–,–,inactive [at 0.0737 µM]
O=C(CCSc1ccccc1)Nc1ccccc1C(=O)N1CCCC1,–,-3.09,–,inactive
Cc1cc(C(F)(F)F)n2ncc(C(=O)O)c2n1,–,–,14.6 µM (active),–
O=C(Nc1ccc(Cl)cc1)C1C2CCC3C(CCC21)C3(Cl)Cl (stereo not given),–,-4.94,–,inactive
NC1=NC(=O)C(CC(=O)c2ccc(Cl)cc2)S1 (stereo not given),3.54% (inactive),-1.82,–,–
CNc1snc(C)c1C(=O)OCC(=O)N(C)Cc1ccccc1,–,-17.1,14.6 µM (active),–
COc1cccc(C(=O)Nc2nnc(S(=O)(=O)N(C)Cc3ccc(F)cc3)s2)c1,–,-17.9,29.1 µM (active),–
